Experimental findings from paper PMC7862700, “An all-to-all approach to the identification of sequence-specific readers for epigenetic DNA modifications on cytosine” are described below.

What all share (test): DAPPL (digital affinity profiling via proximity ligation, sequencing); 10 mM Tris-HCl pH 7.5, 50 mM NaCl, 1 mM DTT, 4% glycerol, room temperature, 30 min; GST-TFs on glutathione beads, 16-mer random dsDNA library, 0.1% formaldehyde crosslink after washing; high values mean tight binding
The target in one experiment is T1, FEV (Homo sapiens, UniProt Q99581 1-238).
T1 sequence: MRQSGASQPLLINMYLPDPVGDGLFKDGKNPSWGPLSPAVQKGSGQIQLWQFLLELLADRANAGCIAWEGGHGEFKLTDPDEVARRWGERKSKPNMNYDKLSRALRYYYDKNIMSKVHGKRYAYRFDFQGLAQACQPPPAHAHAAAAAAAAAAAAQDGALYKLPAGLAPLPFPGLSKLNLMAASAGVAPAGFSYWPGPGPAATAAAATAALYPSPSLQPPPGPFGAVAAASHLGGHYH
To be noted: protein: recombinant; tags: N-terminal GST; dsDNA, one strand shown. Summed up:
(§1)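 Binding signal is each hexamer's read frequency for a factor divided by its frequency in the tag-only sample. The factors were GST-fused human transcription factors from yeast, captured on glutathione beads, DNA-barcoded and pooled with that sample. Pools were incubated with 200 nmole of a random double-stranded 16-mer DNA library in Tris/NaCl/DTT/glycerol buffer at room temperature for 30 min, then washed, crosslinked with 0.1% formaldehyde, proximity-ligated with BsaI/T4 ligase (1 h, 37 °C), PCR-amplified and sequenced on an Illumina NextSeq500.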

A further experiment addresses ETV5 (Homo sapiens, UniProt P41161 1-510). To be noted: protein: recombinant; tags: N-terminal GST; dsDNA, one strand shown. Put shortly: as §1
The next experiment concerns the target HSF1 (Homo sapiens, UniProt Q00613 1-529). Particulars: protein: recombinant; tags: N-terminal GST; chain copies: 3; dsDNA, one strand shown. Summed up: as §1
Another experiment concerns the target T2, SPIC (Homo sapiens, UniProt Q8N5J4 1-248).
T2 sequence: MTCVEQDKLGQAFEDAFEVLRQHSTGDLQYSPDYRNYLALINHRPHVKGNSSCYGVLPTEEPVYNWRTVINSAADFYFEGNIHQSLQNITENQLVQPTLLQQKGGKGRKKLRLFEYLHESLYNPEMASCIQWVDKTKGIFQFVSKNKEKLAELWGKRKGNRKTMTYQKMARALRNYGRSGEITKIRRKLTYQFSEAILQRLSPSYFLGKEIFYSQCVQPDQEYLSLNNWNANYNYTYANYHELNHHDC
Particulars: protein: recombinant; tags: N-terminal GST; dsDNA, one strand shown. Summed up: as §1

The target in a further experiment is ELF4 (Homo sapiens, UniProt Q99607 1-663). To be noted: protein: recombinant; tags: N-terminal GST; dsDNA, one strand shown. Put shortly:
as §1

For the next experiment, the target named is T3, ELK4 (Homo sapiens, UniProt P28324-2 1-405).
T3 sequence: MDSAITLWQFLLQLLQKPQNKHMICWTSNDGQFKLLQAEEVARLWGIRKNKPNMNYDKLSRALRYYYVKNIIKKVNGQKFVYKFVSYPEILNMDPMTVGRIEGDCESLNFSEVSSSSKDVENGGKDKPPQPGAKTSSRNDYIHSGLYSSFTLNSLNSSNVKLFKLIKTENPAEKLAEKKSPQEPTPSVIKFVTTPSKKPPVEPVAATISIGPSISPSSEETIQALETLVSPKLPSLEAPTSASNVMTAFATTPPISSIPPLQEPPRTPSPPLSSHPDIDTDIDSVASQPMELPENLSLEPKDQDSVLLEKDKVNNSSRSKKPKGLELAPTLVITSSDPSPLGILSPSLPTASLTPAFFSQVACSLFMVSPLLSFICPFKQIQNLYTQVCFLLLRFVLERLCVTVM
To be noted: protein: recombinant; tags: N-terminal GST; dsDNA, one strand shown. Put shortly: as §1

The next experiment deals with T4, ETV2 (Homo sapiens, UniProt O00321 1-342).
T4 sequence: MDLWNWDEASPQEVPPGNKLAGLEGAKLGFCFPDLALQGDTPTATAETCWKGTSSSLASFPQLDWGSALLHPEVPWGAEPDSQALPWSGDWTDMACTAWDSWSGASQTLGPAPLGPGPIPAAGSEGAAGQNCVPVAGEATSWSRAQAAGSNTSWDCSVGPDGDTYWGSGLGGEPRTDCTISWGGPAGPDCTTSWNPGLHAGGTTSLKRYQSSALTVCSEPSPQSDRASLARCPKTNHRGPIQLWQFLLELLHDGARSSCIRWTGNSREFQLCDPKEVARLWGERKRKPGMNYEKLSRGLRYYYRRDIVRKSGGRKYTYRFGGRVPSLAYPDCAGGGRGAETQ
Particulars: protein: recombinant; tags: N-terminal GST; dsDNA, one strand shown. Put shortly:
as §1

The next experiment addresses T5, ELF3 (Homo sapiens, UniProt P78545 1-371).
T5 sequence: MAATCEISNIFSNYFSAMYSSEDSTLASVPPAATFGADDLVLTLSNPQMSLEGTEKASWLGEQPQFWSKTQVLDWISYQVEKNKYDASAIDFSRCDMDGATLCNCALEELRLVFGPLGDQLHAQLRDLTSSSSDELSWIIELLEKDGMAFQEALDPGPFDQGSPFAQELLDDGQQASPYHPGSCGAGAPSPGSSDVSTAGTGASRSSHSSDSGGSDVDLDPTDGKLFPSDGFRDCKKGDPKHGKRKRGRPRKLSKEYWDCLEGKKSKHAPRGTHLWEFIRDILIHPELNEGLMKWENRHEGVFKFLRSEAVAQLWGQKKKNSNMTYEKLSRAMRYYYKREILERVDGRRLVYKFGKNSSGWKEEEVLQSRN
Particulars: protein: recombinant; tags: N-terminal GST; dsDNA, one strand shown. Put shortly: as §1

In another experiment the target is CRX (Homo sapiens, UniProt O43186 1-299). Particulars: protein: recombinant; tags: N-terminal GST; dsDNA, one strand shown. Put shortly: as §1
The target of the next experiment is ETV1 (Homo sapiens, UniProt P50549 1-477). Particulars: protein: recombinant; tags: N-terminal GST; dsDNA, one strand shown. Put shortly:
as §1

The target of another experiment is T6, ERF (Homo sapiens, UniProt P50548 1-548).
T6 sequence: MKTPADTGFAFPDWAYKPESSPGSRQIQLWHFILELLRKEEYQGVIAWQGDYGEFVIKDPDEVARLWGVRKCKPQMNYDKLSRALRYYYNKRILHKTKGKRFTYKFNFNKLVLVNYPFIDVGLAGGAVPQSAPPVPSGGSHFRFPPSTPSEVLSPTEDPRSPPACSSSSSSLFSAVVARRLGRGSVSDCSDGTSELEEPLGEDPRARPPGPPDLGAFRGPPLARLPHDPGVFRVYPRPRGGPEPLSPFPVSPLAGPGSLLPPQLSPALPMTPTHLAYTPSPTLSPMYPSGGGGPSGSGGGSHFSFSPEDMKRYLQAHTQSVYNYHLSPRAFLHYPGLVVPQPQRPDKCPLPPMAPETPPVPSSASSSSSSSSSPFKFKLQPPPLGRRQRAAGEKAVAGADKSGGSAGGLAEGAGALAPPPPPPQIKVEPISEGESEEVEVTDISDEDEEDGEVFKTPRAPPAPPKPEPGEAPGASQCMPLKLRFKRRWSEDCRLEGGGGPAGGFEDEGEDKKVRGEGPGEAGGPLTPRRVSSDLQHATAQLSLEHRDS
Particulars: protein: recombinant; tags: N-terminal GST; dsDNA, one strand shown. Summed up:
as §1

The target of another experiment is T7, ETV3L (Homo sapiens, UniProt Q6ZN32 1-361).
T7 sequence: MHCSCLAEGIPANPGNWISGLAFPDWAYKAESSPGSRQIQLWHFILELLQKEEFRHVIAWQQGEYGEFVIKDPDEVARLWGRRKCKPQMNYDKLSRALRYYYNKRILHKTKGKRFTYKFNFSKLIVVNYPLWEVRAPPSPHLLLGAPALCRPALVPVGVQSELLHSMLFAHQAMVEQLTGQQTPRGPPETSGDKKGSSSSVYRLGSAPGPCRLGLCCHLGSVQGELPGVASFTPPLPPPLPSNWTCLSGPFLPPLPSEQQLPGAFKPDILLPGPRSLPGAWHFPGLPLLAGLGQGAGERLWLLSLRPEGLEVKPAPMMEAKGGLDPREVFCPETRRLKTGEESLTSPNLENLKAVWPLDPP
Particulars: protein: recombinant; tags: N-terminal GST; dsDNA, one strand shown. Put shortly: as §1

The target in the next experiment is T8, ETS2 (Homo sapiens, UniProt P15036 1-469).
T8 sequence: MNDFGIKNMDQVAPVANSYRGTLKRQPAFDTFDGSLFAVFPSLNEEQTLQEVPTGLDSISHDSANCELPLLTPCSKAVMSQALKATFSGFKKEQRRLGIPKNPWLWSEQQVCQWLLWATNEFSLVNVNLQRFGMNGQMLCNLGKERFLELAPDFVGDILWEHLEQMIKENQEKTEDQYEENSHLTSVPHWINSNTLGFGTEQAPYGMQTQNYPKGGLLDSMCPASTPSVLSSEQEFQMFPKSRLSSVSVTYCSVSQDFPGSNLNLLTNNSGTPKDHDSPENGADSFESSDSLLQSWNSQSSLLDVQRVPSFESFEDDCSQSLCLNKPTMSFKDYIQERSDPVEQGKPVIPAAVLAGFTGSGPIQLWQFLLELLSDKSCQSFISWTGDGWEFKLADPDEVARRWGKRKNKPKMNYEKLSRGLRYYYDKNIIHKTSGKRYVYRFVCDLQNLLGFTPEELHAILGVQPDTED
To be noted: protein: recombinant; tags: N-terminal GST; dsDNA, one strand shown. Put shortly: as §1

Another experiment addresses T9, SPDEF (Homo sapiens, UniProt O95238 1-335).
T9 sequence: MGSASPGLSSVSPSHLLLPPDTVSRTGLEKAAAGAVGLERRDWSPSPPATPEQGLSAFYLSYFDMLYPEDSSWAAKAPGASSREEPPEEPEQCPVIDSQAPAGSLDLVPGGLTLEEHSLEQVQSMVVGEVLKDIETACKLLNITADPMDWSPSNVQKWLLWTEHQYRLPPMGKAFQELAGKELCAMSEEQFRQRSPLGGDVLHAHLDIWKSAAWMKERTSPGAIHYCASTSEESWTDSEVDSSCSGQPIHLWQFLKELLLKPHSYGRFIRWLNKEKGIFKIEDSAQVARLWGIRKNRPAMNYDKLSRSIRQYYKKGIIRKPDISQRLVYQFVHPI
To be noted: protein: recombinant; tags: N-terminal GST; dsDNA, one strand shown. Summed up:
as §1

A further experiment concerns the target T10, ETV7 (Homo sapiens, UniProt Q9Y603 1-341).
T10 sequence: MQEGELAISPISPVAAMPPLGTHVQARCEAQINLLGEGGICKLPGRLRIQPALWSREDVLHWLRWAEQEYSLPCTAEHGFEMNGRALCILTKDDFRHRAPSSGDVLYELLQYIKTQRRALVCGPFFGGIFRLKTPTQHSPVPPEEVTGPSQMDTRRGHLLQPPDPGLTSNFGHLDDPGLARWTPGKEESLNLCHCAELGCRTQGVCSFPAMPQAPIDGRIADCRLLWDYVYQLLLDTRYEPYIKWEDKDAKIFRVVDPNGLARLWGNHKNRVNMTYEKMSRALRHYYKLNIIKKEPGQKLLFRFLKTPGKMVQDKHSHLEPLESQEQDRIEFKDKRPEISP
Particulars: protein: recombinant; tags: N-terminal GST; dsDNA, one strand shown. Put shortly: as §1

Another experiment addresses T11, ELF5 (Homo sapiens, UniProt Q9UKW6-2 1-255).
T11 sequence: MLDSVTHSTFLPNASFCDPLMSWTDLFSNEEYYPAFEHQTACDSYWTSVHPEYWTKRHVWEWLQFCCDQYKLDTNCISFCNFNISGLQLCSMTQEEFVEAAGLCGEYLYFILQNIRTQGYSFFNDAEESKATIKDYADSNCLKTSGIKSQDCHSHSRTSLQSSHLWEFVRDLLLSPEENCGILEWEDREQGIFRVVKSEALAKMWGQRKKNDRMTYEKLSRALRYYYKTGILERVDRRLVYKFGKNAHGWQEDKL
Particulars: protein: recombinant; tags: N-terminal GST; dsDNA, one strand shown. Summed up: as §1

The next experiment deals with T12, ETV3 (Homo sapiens, UniProt P41162-2 1-143).
T12 sequence: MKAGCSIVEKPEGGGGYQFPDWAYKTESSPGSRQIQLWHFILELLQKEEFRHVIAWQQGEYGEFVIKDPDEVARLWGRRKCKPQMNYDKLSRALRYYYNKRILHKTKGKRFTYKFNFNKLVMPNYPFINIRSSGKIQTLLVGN
To be noted: protein: recombinant; tags: N-terminal GST; dsDNA, one strand shown. Put shortly:
as §1

The target of another experiment is ETV6 (Homo sapiens, UniProt P41212 1-452). Particulars: protein: recombinant; tags: N-terminal GST; dsDNA, one strand shown. Summed up:
as §1

ETV1, sequence (P50549 whole entry): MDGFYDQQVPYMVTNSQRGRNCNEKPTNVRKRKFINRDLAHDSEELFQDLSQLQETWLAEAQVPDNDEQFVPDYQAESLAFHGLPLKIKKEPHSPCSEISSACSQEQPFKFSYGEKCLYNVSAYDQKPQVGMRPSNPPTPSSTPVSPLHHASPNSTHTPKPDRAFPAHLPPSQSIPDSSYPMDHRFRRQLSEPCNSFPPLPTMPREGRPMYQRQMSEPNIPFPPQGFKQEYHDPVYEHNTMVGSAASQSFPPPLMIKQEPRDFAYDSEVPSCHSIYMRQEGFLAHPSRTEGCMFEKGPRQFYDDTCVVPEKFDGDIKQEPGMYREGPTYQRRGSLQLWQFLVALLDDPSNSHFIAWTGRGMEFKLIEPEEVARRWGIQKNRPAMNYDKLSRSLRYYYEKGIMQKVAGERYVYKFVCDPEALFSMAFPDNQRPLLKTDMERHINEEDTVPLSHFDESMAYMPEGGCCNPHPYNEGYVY
ELF4, sequence (Q99607 whole entry): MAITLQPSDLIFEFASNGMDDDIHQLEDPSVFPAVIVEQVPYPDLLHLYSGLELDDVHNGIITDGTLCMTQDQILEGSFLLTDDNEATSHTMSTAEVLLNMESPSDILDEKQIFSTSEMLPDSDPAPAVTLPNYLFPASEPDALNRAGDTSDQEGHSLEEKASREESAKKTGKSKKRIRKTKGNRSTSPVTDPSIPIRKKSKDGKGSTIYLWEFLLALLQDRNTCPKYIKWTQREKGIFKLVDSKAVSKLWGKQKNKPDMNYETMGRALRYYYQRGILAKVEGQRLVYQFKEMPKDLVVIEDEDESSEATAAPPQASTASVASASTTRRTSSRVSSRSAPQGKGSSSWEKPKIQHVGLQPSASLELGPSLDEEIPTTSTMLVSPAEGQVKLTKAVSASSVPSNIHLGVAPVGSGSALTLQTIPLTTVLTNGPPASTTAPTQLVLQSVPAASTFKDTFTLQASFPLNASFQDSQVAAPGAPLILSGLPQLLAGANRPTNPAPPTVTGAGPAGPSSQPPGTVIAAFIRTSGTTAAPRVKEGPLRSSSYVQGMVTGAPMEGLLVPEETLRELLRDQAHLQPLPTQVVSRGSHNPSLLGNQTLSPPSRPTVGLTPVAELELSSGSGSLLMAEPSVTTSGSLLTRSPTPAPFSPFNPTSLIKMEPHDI
CRX, sequence (O43186 whole entry): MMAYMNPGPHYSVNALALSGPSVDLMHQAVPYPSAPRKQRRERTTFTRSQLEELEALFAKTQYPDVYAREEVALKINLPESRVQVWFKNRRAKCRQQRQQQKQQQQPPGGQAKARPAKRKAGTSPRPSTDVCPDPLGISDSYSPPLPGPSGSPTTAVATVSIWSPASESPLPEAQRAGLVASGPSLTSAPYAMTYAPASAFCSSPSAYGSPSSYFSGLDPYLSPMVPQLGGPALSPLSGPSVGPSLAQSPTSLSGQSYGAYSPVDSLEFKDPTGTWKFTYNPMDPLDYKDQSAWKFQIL
ETV5, sequence (P41161 whole entry): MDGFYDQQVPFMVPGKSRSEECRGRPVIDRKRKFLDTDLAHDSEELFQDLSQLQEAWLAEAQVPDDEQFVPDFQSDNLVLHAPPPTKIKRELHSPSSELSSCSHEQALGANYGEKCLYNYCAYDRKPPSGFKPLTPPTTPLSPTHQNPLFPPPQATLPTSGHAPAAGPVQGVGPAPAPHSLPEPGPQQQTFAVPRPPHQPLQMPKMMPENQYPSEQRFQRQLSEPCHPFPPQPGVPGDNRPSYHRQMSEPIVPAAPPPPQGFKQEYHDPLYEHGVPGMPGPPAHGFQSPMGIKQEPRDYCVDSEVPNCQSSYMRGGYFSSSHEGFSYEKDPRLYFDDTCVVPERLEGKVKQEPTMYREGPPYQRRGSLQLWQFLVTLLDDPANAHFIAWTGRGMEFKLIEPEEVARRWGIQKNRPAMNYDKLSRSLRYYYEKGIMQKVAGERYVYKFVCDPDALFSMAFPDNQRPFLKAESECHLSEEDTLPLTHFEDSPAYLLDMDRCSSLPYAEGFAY
ETV6, sequence (P41212 whole entry): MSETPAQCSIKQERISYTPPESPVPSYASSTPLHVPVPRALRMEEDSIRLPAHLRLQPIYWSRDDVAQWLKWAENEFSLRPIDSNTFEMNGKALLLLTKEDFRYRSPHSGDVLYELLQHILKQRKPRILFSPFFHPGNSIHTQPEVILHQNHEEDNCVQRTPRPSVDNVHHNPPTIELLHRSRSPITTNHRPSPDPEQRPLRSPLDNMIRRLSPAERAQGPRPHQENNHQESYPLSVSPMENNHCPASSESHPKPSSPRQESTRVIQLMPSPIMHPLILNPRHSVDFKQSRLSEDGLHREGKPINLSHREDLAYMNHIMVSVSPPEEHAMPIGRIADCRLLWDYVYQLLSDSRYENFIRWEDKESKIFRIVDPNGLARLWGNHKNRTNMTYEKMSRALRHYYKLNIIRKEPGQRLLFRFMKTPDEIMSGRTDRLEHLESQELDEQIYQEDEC
HSF1, sequence (Q00613 whole entry): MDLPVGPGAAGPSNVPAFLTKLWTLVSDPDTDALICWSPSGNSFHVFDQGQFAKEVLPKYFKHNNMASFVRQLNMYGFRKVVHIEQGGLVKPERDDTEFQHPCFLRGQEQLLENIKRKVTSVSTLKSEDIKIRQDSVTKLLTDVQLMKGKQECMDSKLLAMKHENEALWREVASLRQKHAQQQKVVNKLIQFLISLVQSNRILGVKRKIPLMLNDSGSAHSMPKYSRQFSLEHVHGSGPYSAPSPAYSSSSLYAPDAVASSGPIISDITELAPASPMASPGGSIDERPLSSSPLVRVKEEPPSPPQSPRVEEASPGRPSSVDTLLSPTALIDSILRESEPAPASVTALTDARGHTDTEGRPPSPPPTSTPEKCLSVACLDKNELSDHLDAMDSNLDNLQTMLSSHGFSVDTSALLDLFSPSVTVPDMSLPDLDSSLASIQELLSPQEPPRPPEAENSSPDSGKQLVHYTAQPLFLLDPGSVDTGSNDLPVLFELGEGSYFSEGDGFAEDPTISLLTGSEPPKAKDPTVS

For the sequence CCTCGA, the binding signal was 1.21 fold enrichment (6-mer frequency, TF over GST control) with FEV; 1.27 fold enrichment (6-mer frequency, TF over GST control) with ETV5; 1.75 fold enrichment (6-mer frequency, TF over GST control) with HSF1; 1.29 fold enrichment (6-mer frequency, TF over GST control) in the experiment with SPIC; 1.35 fold enrichment (6-mer frequency, TF over GST control) in the experiment with ELF4; 1.38 fold enrichment (6-mer frequency, TF over GST control) in the experiment with ELK4. The binding signal was 1.55 fold enrichment (6-mer frequency, TF over GST control) with ETV2; 1.25 fold enrichment (6-mer frequency, TF over GST control) with ELF3; 1.26 fold enrichment (6-mer frequency, TF over GST control) with CRX; 1.15 fold enrichment (6-mer frequency, TF over GST control) in the experiment with ETV1; 1.28 fold enrichment (6-mer frequency, TF over GST control) with ERF; 1.35 fold enrichment (6-mer frequency, TF over GST control) with ETV3L. The binding signal was 1.21 fold enrichment (6-mer frequency, TF over GST control) with ETS2; 1.23 fold enrichment (6-mer frequency, TF over GST control) with SPDEF; 1.42 fold enrichment (6-mer frequency, TF over GST control) with ETV7; 1.34 fold enrichment (6-mer frequency, TF over GST control) with ELF5; 1.26 fold enrichment (6-mer frequency, TF over GST control) with ETV3; 1.29 fold enrichment (6-mer frequency, TF over GST control) with ETV6.
